± gives the standard deviation of the averaged measurements.
Test system: AEK1 (Tb927.3.2440)
Assay: percent reduction in TR-FRET probe signal relative to DMSO control; higher = stronger displacement of ATP-site probe (binding)
Conditions: 1 µM; incubation time 1 h

SMILES	percent reduction in TR-FRET probe signal [%]
Cc1ccccc1-n1c(Cn2ncc3c(N)ncnc32)nc2cccc(C)c2c1=O	-5.42 ± 2.9
N#CC(C#N)=Cc1ccc(O)c(O)c1	7.98 ± 17
COc1ccc2c(c1)/C(=C/c1cnc[nH]1)C(=O)N2	-2.34 ± 5.7
O=c1[nH]c2ccc(Cl)cc2c(N[C@@H]2CN3CCC2CC3)c1-c1nc2ccccc2[nH]1	25.9 ± 11
C/C(O)=C(\C#N)C(=O)Nc1cc(Br)ccc1Br	-3.29 ± 1.9
COc1ccc(N(C(=O)Oc2c(C)cccc2C)c2ccnc(Nc3ccc(N4CCN(C)CC4)cc3)n2)c(OC)c1	12.5 ± 3.4
CC(C)(C)c1cc(C=C(C#N)C#N)cc(Br)c1O	17.3 ± 12
CCN1CCN(C(=O)Cc2ccc(Nc3ncc(F)c(Nc4ccc(C(=O)Nc5ccccc5Cl)cc4)n3)cc2)CC1 [Aurora A Inhibitor I]	24.1 ± 4.8
CC(C)(C)c1cc(C=C(C#N)C#N)cc(C(C)(C)C)c1O [Tyrphostin 9]	15.1 ± 1.3
Cn1cc(C2=C(c3cn(C4CCN(Cc5ccccn5)CC4)c4ccccc34)C(=O)NC2=O)c2ccccc21	-6.77 ± 7.9
O=c1[nH]c2ccccc2n1C1CCN(Cc2ccc(-c3nc4cc5nc[nH]c5cc4nc3-c3ccccc3)cc2)CC1	-9.38 ± 1.6

— the supplement of paper PMC10720658
